Targets include RAB11A; RAD9A; RBM38; RBMX; RBM45; RBM28; RBMY1E.
Holding throughout (assay): pooled miR-30 sensor sort-seq; sequence = guide strand
Holding throughout (conditions): shRNA
Also: reference of the scale not given here.

In the assay with RAB11A, TTGTCTGAAAAGCAGCTTCTAC had a sensor-assay potency score (higher = more potent) of -1.05. Regarding TCATTGGCAAAGTCGTCCGGGT, the sensor-assay potency score (higher = more potent) in the assay with RAD9A is -0.913. TATGGGTACTGGTCATAGGTGG showed a sensor-assay potency score (higher = more potent) with RBM38 of -0.624. In the assay with RBMX, TCTCTATCGCTATATCCTCTTG registered a sensor-assay potency score (higher = more potent) of -1.36. Turning to TTCGGGTCTTTGCAAGCCCTCT, the sensor-assay potency score (higher = more potent) with RBM38 was -1.39. With TCGACTTCCACCATATCCGTCA, the sensor-assay potency score (higher = more potent) with RBMX was -0.253. In the assay with RBM45, TAAAATACTGAACCACTCCATG gave a sensor-assay potency score (higher = more potent) of -0.914. Turning to TACCACTTTCAAATGATGGTTT, the sensor-assay potency score (higher = more potent) in the assay with RBMX is -0.141. The same measure, in the same setting: in the case of TATCTCTTCCACGTGATACAGG it was -1.23. Sequence ATATCCACCGTCATCCATGTGT came in with a sensor-assay potency score (higher = more potent) with RBMX of -0.304.

As for TATATCTTCTAATACGTCTAAA, in the assay with RBM45, the sensor-assay potency score (higher = more potent) is -0.714. With TTAACTTCTTGCTTTCAGGTTT, in the assay with RBM38, the sensor-assay potency score (higher = more potent) came out at 0.295. With TATCCGTCACGTGAGCTGCTGT, in the assay with RBMX, the sensor-assay potency score (higher = more potent) was -0.783.

In the assay with RBM45, TTCATCTTCAACATCTCGGTGA showed a sensor-assay potency score (higher = more potent) of 0.811.

The sequence TACTATAATAATCTTGTTCAGA displayed a sensor-assay potency score (higher = more potent) with RBM45 of -0.469. Same read-out and setting: in the case of TATTACTATAATAATCTTGTTC it was -0.451. TAAACAGTCCATTAACTTCTTG showed a sensor-assay potency score (higher = more potent) with RBM38 of -0.519. TTGGTCTGGAACCCGGTCCATG had a sensor-assay potency score (higher = more potent) in the assay with RBM28 of -1.16. Consider TTTCTTGTCTGCCAACCCGATC, for which the sensor-assay potency score (higher = more potent) with RBMX was -1.65. Consider TATCGCTATATCCTCTTGATGG, for which, in the assay with RBMX, the sensor-assay potency score (higher = more potent) is -1. AAACAGTCCATTAACTTCTTGC had a sensor-assay potency score (higher = more potent) with RBM38 of 0.128. In the case of TAAATTGTTGCTGACTTGGGTT, the sensor-assay potency score (higher = more potent) in the assay with RBM45 amounted to 0.143. In the assay with RBMX, TAGTATCACGAGAACTTGGGTA had a sensor-assay potency score (higher = more potent) of -0.18. For TCTATCGCTATATCCTCTTGAT, the sensor-assay potency score (higher = more potent) with RBMX was -0.479.

As for TTGAATAAGGATCTCGTTGAAC, the sensor-assay potency score (higher = more potent) with RBM45 was -0.518. On to ACGAAGATCTTGGTGAACGTGG, for which the sensor-assay potency score (higher = more potent) with RBM38 was -1.06. The sequence TTGTCATCTACAGCCTTTGGGA displayed a sensor-assay potency score (higher = more potent) with RBM28 of -0.978. In the case of TACAGGAGCTCTTCCTCCCATT, the sensor-assay potency score (higher = more potent) in the assay with RBMX is -1.19. Still for that read-out and setting: in the case of TCCACTGCTACTGCGAACTGGT it was -0.729. Sequence AAGATCTTGGTGAACGTGGTGT yielded a sensor-assay potency score (higher = more potent) in the assay with RBM38 of 0.0778.

In turn, AACTTGAGCTACCACATGCTTC displayed a sensor-assay potency score (higher = more potent) with RBMY1E of -1.03. Turning to TTTTCCTAGATACCTGCTCGGA, in the assay with RBM28, the sensor-assay potency score (higher = more potent) was -0.748. As for TGGTACTGCACGAAAGTGGTGC, the sensor-assay potency score (higher = more potent) in the assay with RBM38 was -0.732. On to TGGAAGTACAACATCTGTCTGG, for which the sensor-assay potency score (higher = more potent) with RBM45 is -0.0344.

TAGCTGTAGCCCACGAAGCTGG registered a sensor-assay potency score (higher = more potent) with RBM38 of -1.08. The same measure, in the same setting: the result for TTGGTGAACGTGGTGTCCTTCT reads -0.339.
